Whole data set: some 33,000 sequences, median “E-score (-0.5 to 0.5)” near -0.036, cut for the highest 2% near 0.37. Many of the other results were omitted from the sample, so the highest values are more common in it than they were.

In the assay the target is T1, Yer064c (UniProt P40041).
T1 sequence: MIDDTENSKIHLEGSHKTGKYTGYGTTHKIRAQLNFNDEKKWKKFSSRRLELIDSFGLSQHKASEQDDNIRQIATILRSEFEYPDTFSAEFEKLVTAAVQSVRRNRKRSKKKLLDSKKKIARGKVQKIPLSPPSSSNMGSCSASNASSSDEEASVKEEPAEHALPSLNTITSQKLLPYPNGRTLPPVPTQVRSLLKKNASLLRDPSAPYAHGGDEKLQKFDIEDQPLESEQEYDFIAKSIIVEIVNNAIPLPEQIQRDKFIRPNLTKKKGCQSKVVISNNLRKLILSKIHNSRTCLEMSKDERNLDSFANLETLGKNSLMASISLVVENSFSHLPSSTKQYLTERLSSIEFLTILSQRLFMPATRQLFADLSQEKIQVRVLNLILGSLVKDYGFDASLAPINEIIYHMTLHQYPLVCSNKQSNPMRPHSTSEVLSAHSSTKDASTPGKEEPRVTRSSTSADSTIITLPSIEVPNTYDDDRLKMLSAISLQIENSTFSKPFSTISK
Put plainly: PBM E-score (8-mer binding enrichment) (E-score (-0.5 to 0.5)); higher = stronger / more preferred TF binding. Conditions: protein concentration: 200 nM; construct: GST-full length. Summed up: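 Bound GST-tagged yeast transcription factors, applied at about 100-200 nM to double-stranded universal all-10-mer Agilent arrays, were detected with fluorescent anti-GST. Scans were normalised with masliner. A modified Wilcoxon-Mann-Whitney statistic, the E-score, was assigned to each ungapped eight-base word pooled with its reverse complement by the Universal PBM Analysis Suite.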
AAGTCGGC: the “PBM E-score” value was -0.0537.

Turning to AATCTTAA, the “PBM E-score” value is 0.244.

On to GCCCATCC, for which the “PBM E-score” value amounted to -0.0789.

For CTAGTCAC, the “PBM E-score” value is 0.461.

Consider ACATGAAT, for which the “PBM E-score” value worked out at 0.175.

Consider AGGGAGTA, for which the “PBM E-score” value was 0.0389.

Regarding CATGATGA, the “PBM E-score” value worked out at 0.261.

Consider TGTATCAA, for which the “PBM E-score” value was 0.187.

Consider AATGAATC, for which the “PBM E-score” value amounted to 0.39.

On to AGCCGGCA, for which the “PBM E-score” value stood at -0.176.

On to GTCATCGA, for which the “PBM E-score” value was found to be 0.389.

Turning to TAGAATCA, the “PBM E-score” value was 0.362.

Regarding AACTCAAC, the “PBM E-score” value is 0.123.

In the case of CCGTCGCG, the “PBM E-score” value was -0.0591.

Turning to CGAGAGTA, the “PBM E-score” value came out at 0.0908.

For AATCAGCC, the “PBM E-score” value is 0.355.

For the sequence AGTGATTG, the “PBM E-score” value was found to be 0.362.

In the case of CTGAGCCA, the “PBM E-score” value turned out to be 0.31.

As for TACTAACA, the “PBM E-score” value is 0.0931.

Consider ACAGTCAG, for which the “PBM E-score” value stood at 0.378.

As to AAATCAGA, the “PBM E-score” value is 0.158.

For the sequence AGAAGTAT, the “PBM E-score” value was found to be 0.0717.

In the case of AGGGAGTC, the “PBM E-score” value turned out to be 0.44.

As for GTGAGAAA, the “PBM E-score” value is -0.0285.

Turning to GCTTGTAC, the “PBM E-score” value was -0.18.

In the case of GTGAGTAA, the “PBM E-score” value was 0.331.

On to TACTCACA, for which the “PBM E-score” value was 0.367.

As to CGCCCGAC, the “PBM E-score” value is -0.0703.

As to ACTTGACA, the “PBM E-score” value was determined as 0.0454.

Regarding AGCCCCCT, the “PBM E-score” value was determined as -0.382.

As to TCAAGTCA, the “PBM E-score” value was found to be 0.379.

Turning to AGTTTAGG, the “PBM E-score” value came to 0.0907.

Regarding CCCATCTA, the “PBM E-score” value is -0.0727.

As for GCGGCTAC, the “PBM E-score” value came out at -0.0969.

On to GTCATGAA, for which the “PBM E-score” value was 0.308.

In the case of ACCAGACT, the “PBM E-score” value is 0.0775.

Turning to ACAGCGAC, the “PBM E-score” value is 0.00958.

Turning to GTCAGTTA, the “PBM E-score” value is 0.0503.

CTCAATCC: the “PBM E-score” value is 0.146.

As to ACATGAGA, the “PBM E-score” value was 0.284.

Turning to TACTCAAA, the “PBM E-score” value was 0.201.

As for ATCCGGGA, the “PBM E-score” value came out at -0.104.

As for AGAATCAT, the “PBM E-score” value came to 0.44.

In the case of AAATGACC, the “PBM E-score” value worked out at -0.0187.

As for CGTCAGGC, the “PBM E-score” value turned out to be -0.19.

Regarding AATCAAGA, the “PBM E-score” value is 0.235.

Regarding CAAAGTCG, the “PBM E-score” value was found to be 0.167.

On to CGCGACCC, for which the “PBM E-score” value is -0.0841.

For ACTAACAC, the “PBM E-score” value was 0.315.

Regarding CAGTCTTA, the “PBM E-score” value is 0.278.

Turning to CTGACTCC, the “PBM E-score” value stood at 0.46.

AACCGCAG: the “PBM E-score” value was -0.0549.

For the sequence GTCAATTA, the “PBM E-score” value was 0.123.

For the sequence ATGAGCCC, the “PBM E-score” value was -0.00355.

TACATTGA: the “PBM E-score” value is 0.0284.

Take AGTTAGTC: the “PBM E-score” value was 0.447.

Consider AAGACTCT, for which the “PBM E-score” value came to 0.425.

AAGTCAGC: the “PBM E-score” value was determined as 0.422.

In the case of AACAACCA, the “PBM E-score” value worked out at 0.13.

Consider CAGGGGGC, for which the “PBM E-score” value came out at -0.337.

In the case of GAAGCCTA, the “PBM E-score” value is -0.143.

On to ATTCATCC, for which the “PBM E-score” value is 0.119.

With GCCAAGGC, the “PBM E-score” value amounted to -0.214.

As for CATCCGAA, the “PBM E-score” value was 0.123.

For AAAGTCAA, the “PBM E-score” value came to 0.319.

In the case of GACTAAAC, the “PBM E-score” value amounted to 0.435.

Take ACCCAACA: the “PBM E-score” value is -0.144.

As for AGCTAAGG, the “PBM E-score” value was -0.317.

As for AAGCGACC, the “PBM E-score” value is -0.161.

For CGTCATAC, the “PBM E-score” value is 0.192.

Consider ATAGTCAT, for which the “PBM E-score” value came to 0.489.

In the case of CCTGATTA, the “PBM E-score” value was determined as 0.344.

Turning to AAAAGAAC, the “PBM E-score” value turned out to be -0.144.

With CTAGTCAG, the “PBM E-score” value is 0.418.

AATTCAAT: the “PBM E-score” value was 0.0175.

Take AAATGCCC: the “PBM E-score” value was -0.188.

In the case of CTAGTCCC, the “PBM E-score” value came to -0.135.

CGCGAGCC: the “PBM E-score” value was 0.0358.

As for AACGGCTT, the “PBM E-score” value is -0.309.

Consider AGTCAGGC, for which the “PBM E-score” value was determined as 0.449.

Take AACGACAC: the “PBM E-score” value is -0.105.

As for ACGTTGAG, the “PBM E-score” value was 0.0564.

In the case of TATTCAGA, the “PBM E-score” value is 0.0473.

Consider AACTGACT, for which the “PBM E-score” value was found to be 0.404.

AGGCAGTC: the “PBM E-score” value was 0.213.

Regarding GTCACTCA, the “PBM E-score” value is 0.334.

For the sequence TACTAGGA, the “PBM E-score” value was 0.0896.

These data come from the supplement of paper PMC3334620.
